In experiment [1] the target is Myc proto-oncogene protein (Homo sapiens) (UniProt P01106). In words: ATG_Myc_CIS: Attagene CIS-FACTORIAL HepG2 Assay for human Myelocytomatosis (Myc) Proto-Oncogene Transcription Factor (AID 2282990). Conditions: HepG2, Attagene cis-reporter transcription factor activity; actives raise or lower the signal. The essentials:
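HepG2 cells transiently transfected with multiple cis-promoter-driven reporter transcription units, so endogenous TF activity is read. After 24 h compound exposure, reporter mRNA was quantified by RT-PCR, 6-FAM labelling, HpaI digestion and capillary electrophoresis; bidirectional fit versus DMSO.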

Experiment [2] can be described thus: ATG_NF_kB_CIS: Attagene CIS-FACTORIAL HepG2 Assay for human Nuclear Factor Kappa B (NF-kB) (AID 2282991). Particulars: HepG2 Attagene cis-factorial NF-kB reporter mRNA; actives raise or lower the signal. Summed up: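 Read-out: reporter transcript levels quantified by RT-PCR plus capillary electrophoresis of 6-FAM-labelled, HpaI-cut fragments. Transfected HepG2 cells, 24 h compound exposure, endogenous NF-kB-driven cis element; gain or loss scored versus DMSO.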

Experiment [3] in a line: ATG_NRF2_ARE_CIS: Attagene CIS-FACTORIAL HepG2 Assay for human Nuclear Factor Erythroid 2 Related Factor 2 (NFR2) response to Antioxidant Response Elements (ARE) (AID 2282992). Particulars: HepG2 Attagene ARE/NRF2 reporter, transcription factor activity; actives raise or lower the signal. The essentials:
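Using transiently transfected HepG2 cells exposed for 24 h, reporter mRNA levels were determined by RT-PCR with fluorescent primer extension and capillary electrophoresis, analysed for gain or loss of signal against DMSO.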

Experiment [4] can be described thus: ATG_Oct_MLP_CIS: Attagene CIS-FACTORIAL HepG2 Assay for human Octamer-Binding Transcription Factor (Oct) (AID 2282993). Conditions: HepG2 Attagene cis-factorial Oct reporter, mRNA; actives raise or lower the signal. The essentials: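 Multiplexed cis-reporter assay in human liver HepG2 cells, 24 h incubation. Reporter RNA amplified and labelled, then resolved by capillary electrophoresis; DMSO serves as negative control and baseline.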

Experiment [5] has as its target human RAR-related Orphan Receptor beta (RORb), RORB (gene 6096) (UniProt Q92753). In words: ATG_RORb_TRANS: Attagene TRANS-FACTORIAL HepG2 Assay for human RAR-related Orphan Receptor beta (RORb) (AID 2283010; active = hit-call score of the fitted dose curve at least 0.9, where 1 is the maximum). Summed up: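 Multiplexed transcription-factor reporter assay: HepG2 cells transiently carrying NR-Gal4/GAL4-UAS constructs, 24 h treatment, mRNA quantified by RT-PCR plus capillary electrophoresis fluorescence; activity scored as induction over DMSO.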

Experiment [6] deals with human RAR-related Orphan Receptor gamma (RORg), RORC (gene 6097) (UniProt P51449). In words: ATG_RORg_TRANS: Attagene TRANS-FACTORIAL HepG2 Assay for human RAR-related Orphan Receptor gamma (RORg) (AID 2283011; active = hit-call score of the fitted dose curve at least 0.9, where 1 is the maximum). The essentials: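 Reporter transcripts from a transfected RORg-GAL4 chimera in HepG2 cells were quantified 24 h after dosing by RT-PCR, 6-FAM labelling, HpaI digestion and capillary electrophoresis; increases over DMSO baseline were fitted.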
Sequence of human RAR-related Orphan Receptor gamma (RORg), RORC (gene 6097) (P51449 whole entry, looked up, the tested form may be a part): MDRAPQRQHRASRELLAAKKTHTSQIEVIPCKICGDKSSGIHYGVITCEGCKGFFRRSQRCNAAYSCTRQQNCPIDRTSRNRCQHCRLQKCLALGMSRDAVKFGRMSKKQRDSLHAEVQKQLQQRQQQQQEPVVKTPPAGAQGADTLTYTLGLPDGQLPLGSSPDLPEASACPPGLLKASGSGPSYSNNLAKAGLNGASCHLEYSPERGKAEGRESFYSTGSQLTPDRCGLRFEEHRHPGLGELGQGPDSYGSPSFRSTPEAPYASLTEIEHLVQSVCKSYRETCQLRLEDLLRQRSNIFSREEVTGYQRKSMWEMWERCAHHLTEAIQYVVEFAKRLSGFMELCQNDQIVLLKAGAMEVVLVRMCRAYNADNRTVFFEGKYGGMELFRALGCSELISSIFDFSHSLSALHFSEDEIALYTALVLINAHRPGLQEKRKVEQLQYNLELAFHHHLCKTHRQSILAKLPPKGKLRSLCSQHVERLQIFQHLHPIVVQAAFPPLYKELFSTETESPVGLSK

In experiment [7] the target is human Peroxisome Proliferator-activated Receptor delta (PPARd), PPARD (gene 5467) (UniProt Q03181). In words: ATG_PPARd_TRANS: Attagene TRANS-FACTORIAL HepG2 Assay for human Peroxisome Proliferator-activated Receptor delta (PPARd) (AID 2283002; active = hit-call score of the fitted dose curve at least 0.9, where 1 is the maximum). The essentials: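 HepG2 cells transiently transfected with multiplexed GAL4-UAS reporter units and exogenous chimeric NR-Gal4 proteins; 24 h compound exposure. Reporter mRNA measured by RT-PCR, 6-FAM labelling, HpaI digestion and capillary electrophoresis; gain of signal versus DMSO.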
Sequence of human Peroxisome Proliferator-activated Receptor delta (PPARd), PPARD (gene 5467) (Q03181 whole entry, looked up, the tested form may be a part): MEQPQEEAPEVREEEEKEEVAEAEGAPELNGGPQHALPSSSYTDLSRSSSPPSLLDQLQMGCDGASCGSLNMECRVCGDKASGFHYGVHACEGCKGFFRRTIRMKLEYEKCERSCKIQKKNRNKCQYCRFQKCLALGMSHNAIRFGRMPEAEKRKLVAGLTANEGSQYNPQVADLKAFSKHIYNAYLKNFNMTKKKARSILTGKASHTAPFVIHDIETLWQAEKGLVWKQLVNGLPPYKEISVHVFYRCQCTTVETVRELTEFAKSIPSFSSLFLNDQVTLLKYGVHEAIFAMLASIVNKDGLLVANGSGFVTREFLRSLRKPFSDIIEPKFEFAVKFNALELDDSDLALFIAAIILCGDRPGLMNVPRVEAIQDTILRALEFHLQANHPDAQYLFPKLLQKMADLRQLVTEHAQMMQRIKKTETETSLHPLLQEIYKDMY

The target of experiment [8] is human Retinoic Acid Receptor beta (RARb), RARB (gene 5915) (UniProt P10826). In words: ATG_RARb_TRANS: Attagene TRANS-FACTORIAL HepG2 Assay for human Retinoic Acid Receptor beta (AID 2283004; active = hit-call score of the fitted dose curve at least 0.9, where 1 is the maximum). Summed up: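 Induction of reporter mRNA from a chimeric RARb-Gal4 construct was measured by RT-PCR, FAM labelling, HpaI digestion and capillary electrophoresis. Measurements followed 24 h compound treatment of transiently transfected human HepG2 liver cells, with DMSO as baseline.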
Sequence of human Retinoic Acid Receptor beta (RARb), RARB (gene 5915) (P10826 whole entry, looked up, the tested form may be a part): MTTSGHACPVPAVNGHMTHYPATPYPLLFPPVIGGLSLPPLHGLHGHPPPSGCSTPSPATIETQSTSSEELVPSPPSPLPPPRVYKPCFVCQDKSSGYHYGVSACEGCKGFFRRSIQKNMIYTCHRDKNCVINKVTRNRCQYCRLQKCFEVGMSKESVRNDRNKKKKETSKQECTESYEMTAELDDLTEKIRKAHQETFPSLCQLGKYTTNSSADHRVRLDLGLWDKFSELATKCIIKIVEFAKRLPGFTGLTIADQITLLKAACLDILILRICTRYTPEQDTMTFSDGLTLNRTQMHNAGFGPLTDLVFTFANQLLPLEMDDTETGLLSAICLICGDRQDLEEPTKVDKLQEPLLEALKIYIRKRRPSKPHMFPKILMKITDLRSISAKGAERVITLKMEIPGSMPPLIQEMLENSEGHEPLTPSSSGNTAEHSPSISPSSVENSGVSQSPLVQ

Experiment [9] has as its target Peroxisome proliferator-activated receptor gamma (Homo sapiens) (UniProt P37231). In words: ATG_PPARg_TRANS: Attagene TRANS-FACTORIAL HepG2 Assay for human Peroxisome Proliferator-activated Receptor-gamma (PPARg) (AID 2283007; active = hit-call score of the fitted dose curve at least 0.9, where 1 is the maximum). The essentials:
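Read-out: reporter mRNA induction, detected by fluorescence after RT-PCR and capillary electrophoresis. Transiently transfected human HepG2 liver cells carrying a chimeric NR-Gal4 construct were dosed for 24 h; activity was fitted upward relative to DMSO.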

In experiment [10] the target is Nuclear receptor subfamily 1 group I member 2 (Homo sapiens) (UniProt O75469). Description: ATG_PXR_TRANS: Attagene TRANS-FACTORIAL HepG2 Assay for human Pregnane X Receptor (PXR) (AID 2283008; active = hit-call score of the fitted dose curve at least 0.9, where 1 is the maximum). Summed up:
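Multiplexed TRANS reporter panel in HepG2; this component tracks PXR-Gal4-driven reporter mRNA after 24 h dosing, measured by RT-PCR with capillary electrophoresis fluorescence, fitted against DMSO.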

Experiment [11] addresses Retinoic acid receptor alpha (Homo sapiens) (UniProt P10276). Description: ATG_RARa_TRANS: Attagene TRANS-FACTORIAL HepG2 Assay for human Retinoic Acid Receptor alpha (RARa) (AID 2283005; active = hit-call score of the fitted dose curve at least 0.9, where 1 is the maximum). The essentials:
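HepG2 cells transiently transfected with multiple reporter units expressing chimeric RARα-GAL4 fusion, with GAL4-UAS-driven reporters. After 24 h compound exposure, reporter mRNA induction quantified by RT-PCR and capillary electrophoresis with fluorescent labeling; gain-of-signal fitted relative to DMSO control.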

Experiment [12] addresses human Retinoic Acid Receptor gamma (RARg), RARG (gene 5916) (UniProt P13631). Description: ATG_RARg_TRANS: Attagene TRANS-FACTORIAL HepG2 Assay for human Retinoic Acid Receptor gamma (RARg) (AID 2283009; active = hit-call score of the fitted dose curve at least 0.9, where 1 is the maximum). The essentials:
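Gain-of-signal relative to DMSO is reported from fluorescent capillary electrophoresis of RT-PCR reporter products. These came from HepG2 cells expressing transfected RARg-GAL4 chimeras with UAS reporters, harvested 24 h after dosing.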

Experiment [13] deals with human Peroxisome Proliferator-activated Receptor alpha (PPARa), PPARA (gene 5465) (UniProt Q07869). Description: ATG_PPARa_TRANS: Attagene TRANS-FACTORIAL HepG2 Assay for human Peroxisome Proliferator-activated Receptor alpha (PPARa) (AID 2283001; active = hit-call score of the fitted dose curve at least 0.9, where 1 is the maximum). Summed up:
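Exposure: 24 h, transiently transfected HepG2 cells. Endpoint: GAL4-UAS reporter mRNA, RT-PCR with capillary electrophoresis fluorescence. Baseline: DMSO; increases fitted.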

Experiment [14] addresses Cellular tumor antigen p53 (Homo sapiens) (UniProt P04637). In words: ATG_p53_CIS: Attagene CIS-FACTORIAL HepG2 Assay for human p53 Transcription Factor (AID 2282994). Particulars: HepG2 p53 cis-element reporter, Attagene mRNA; actives raise or lower the signal. Summed up: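 In HepG2 cells, reporter transcription units under cis-regulatory promoters were transiently introduced. Following 24 h treatment, RNA was processed to labelled, digested cDNA fragments read by capillary electrophoresis; fitting was bidirectional versus DMSO.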

What is called AC50 is the midpoint of the concentration-response curve, whichever way the signal moves.

Records with an inconclusive call do not appear. Calls of active or inactive are those of the source. Rule for the calls, unless noted: active = hit-call score of the fitted dose curve at least 0.9, where 1 is the maximum; inactive = score below 0.9.

Sequence of Peroxisome proliferator-activated receptor gamma (Homo sapiens) (P37231 whole entry, looked up, the tested form may be a part): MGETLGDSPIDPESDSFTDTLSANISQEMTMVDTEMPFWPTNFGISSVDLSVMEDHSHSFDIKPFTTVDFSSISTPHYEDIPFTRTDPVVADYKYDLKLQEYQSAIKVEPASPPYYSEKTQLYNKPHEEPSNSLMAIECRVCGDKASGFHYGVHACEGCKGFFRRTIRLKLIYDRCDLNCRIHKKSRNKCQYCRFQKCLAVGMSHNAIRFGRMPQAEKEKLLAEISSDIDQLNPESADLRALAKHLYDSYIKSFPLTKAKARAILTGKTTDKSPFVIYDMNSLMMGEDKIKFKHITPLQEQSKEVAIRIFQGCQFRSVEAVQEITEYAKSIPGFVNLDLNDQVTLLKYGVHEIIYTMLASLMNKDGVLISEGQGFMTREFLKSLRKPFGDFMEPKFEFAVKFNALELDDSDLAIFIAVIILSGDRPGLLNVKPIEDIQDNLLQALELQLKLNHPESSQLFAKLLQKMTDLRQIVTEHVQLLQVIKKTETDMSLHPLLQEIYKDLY
Sequence of human Retinoic Acid Receptor gamma (RARg), RARG (gene 5916) (P13631 whole entry, looked up, the tested form may be a part): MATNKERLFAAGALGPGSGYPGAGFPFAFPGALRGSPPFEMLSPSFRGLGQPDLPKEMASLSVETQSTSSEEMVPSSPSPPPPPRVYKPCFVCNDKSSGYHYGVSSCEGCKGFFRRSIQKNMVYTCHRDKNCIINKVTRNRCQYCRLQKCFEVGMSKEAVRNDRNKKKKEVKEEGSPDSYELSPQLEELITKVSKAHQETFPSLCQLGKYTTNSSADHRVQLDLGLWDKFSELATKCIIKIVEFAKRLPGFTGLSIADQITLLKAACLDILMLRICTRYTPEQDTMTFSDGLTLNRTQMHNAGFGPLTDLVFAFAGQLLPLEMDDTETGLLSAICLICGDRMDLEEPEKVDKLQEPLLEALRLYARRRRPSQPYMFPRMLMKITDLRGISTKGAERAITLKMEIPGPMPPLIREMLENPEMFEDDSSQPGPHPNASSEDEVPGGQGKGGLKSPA
Sequence of Retinoic acid receptor alpha (Homo sapiens) (P10276 whole entry, looked up, the tested form may be a part): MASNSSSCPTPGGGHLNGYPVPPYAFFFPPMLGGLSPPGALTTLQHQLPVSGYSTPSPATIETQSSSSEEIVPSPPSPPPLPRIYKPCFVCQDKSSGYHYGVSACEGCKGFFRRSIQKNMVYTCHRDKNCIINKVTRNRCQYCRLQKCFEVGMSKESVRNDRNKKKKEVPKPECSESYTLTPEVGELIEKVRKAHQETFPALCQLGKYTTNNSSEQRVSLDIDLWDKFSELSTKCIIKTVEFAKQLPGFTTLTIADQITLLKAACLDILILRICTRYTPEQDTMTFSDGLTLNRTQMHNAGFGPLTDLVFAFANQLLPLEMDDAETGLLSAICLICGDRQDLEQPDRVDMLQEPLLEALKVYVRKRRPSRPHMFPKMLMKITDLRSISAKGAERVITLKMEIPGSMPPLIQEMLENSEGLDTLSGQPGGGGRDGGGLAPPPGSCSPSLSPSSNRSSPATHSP
Sequence of Myc proto-oncogene protein (Homo sapiens) (P01106 whole entry, looked up): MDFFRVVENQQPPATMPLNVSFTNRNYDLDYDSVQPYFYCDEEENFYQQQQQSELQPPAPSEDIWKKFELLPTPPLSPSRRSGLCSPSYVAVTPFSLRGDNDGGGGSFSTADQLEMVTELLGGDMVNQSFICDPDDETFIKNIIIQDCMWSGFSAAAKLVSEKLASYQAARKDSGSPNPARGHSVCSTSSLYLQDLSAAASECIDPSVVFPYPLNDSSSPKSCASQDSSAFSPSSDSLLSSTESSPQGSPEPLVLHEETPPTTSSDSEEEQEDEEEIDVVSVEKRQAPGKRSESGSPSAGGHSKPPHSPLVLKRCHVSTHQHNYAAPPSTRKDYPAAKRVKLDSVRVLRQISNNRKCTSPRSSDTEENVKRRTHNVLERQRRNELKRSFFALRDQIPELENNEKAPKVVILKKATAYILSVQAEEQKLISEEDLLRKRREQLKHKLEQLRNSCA
Sequence of human Peroxisome Proliferator-activated Receptor alpha (PPARa), PPARA (gene 5465) (Q07869 whole entry, looked up, the tested form may be a part): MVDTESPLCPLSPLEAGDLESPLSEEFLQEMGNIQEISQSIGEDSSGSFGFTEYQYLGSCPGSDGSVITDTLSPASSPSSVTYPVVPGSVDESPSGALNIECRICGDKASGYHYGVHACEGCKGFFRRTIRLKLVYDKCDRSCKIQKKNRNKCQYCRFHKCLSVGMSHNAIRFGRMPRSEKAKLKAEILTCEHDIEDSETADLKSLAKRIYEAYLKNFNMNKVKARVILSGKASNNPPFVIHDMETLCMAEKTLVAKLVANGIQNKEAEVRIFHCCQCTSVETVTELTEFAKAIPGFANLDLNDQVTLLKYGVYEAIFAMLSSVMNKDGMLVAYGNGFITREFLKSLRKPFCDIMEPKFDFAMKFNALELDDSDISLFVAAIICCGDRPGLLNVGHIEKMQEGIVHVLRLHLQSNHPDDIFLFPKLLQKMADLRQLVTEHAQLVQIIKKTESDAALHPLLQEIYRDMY
Sequence of Nuclear receptor subfamily 1 group I member 2 (Homo sapiens) (O75469 whole entry, looked up, the tested form may be a part): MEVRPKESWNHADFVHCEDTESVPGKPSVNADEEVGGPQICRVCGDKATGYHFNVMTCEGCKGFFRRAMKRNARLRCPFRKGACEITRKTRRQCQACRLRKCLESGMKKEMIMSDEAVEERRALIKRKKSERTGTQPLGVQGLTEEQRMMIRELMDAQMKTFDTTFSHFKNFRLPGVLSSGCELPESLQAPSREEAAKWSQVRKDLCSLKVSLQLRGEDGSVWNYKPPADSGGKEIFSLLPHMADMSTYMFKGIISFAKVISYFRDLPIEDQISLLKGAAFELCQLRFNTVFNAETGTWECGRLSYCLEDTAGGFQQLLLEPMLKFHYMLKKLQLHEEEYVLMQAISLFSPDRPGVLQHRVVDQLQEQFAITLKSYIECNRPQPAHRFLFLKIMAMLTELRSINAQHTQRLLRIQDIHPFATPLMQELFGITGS
Sequence of human RAR-related Orphan Receptor beta (RORb), RORB (gene 6096) (Q92753 whole entry, looked up, the tested form may be a part): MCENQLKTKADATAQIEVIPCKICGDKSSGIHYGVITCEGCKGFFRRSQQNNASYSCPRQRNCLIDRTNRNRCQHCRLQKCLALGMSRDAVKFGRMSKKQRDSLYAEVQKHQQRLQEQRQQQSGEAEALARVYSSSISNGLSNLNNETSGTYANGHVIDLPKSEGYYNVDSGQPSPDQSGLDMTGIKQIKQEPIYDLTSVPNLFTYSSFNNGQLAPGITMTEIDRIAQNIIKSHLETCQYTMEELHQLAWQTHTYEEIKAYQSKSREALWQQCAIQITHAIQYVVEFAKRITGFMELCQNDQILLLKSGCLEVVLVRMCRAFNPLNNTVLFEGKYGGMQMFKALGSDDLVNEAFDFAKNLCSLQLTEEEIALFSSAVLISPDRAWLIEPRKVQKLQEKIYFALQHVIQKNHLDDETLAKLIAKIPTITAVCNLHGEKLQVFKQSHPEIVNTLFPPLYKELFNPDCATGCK

For the molecule `O=P(O)(O)O`, the result in experiment [1], in [2], in [3], in experiment [4], in experiment [5] and in experiment [6] was inactive.
As for `COc1ccc(COC(C)=O)cc1`, the molecule was classed as inactive in experiment [1], in experiment [2], in experiment [3], in experiment [4] and in experiment [7].
`CCCCC(CC)C(=O)OC(C)C` (centres undefined): the outcome in experiment [1], in experiment [2], in experiment [3], in experiment [4], in experiment [8] and in [9] was inactive. For the same molecule, the outcome in experiment [10] was inactive.
Take `C[C@H]1O[C@@H](O[C@H]2[C@@H](O)C[C@H](O[C@H]3[C@@H](O)C[C@H](O[C@H]4CC[C@@]5(C)[C@H](CC[C@@H]6[C@@H]5C[C@@H](O)[C@]5(C)[C@@H](C7=CC(=O)OC7)CC[C@]65O)C4)O[C@@H]3C)O[C@@H]2C)C[C@H](O)[C@@H]1O`: the result in experiment [1], in [7], in [11], in [10], in experiment [12] and in [5] was inactive. Also, the concentration at half-maximal activity (AC50) in experiment [2] is 348 nM (active); in experiment [3], 0.613 µM (active); in experiment [4] it was 0.133 µM (active).
Take `Cc1[nH]c(=O)c(C#N)cc1-c1ccncc1`: the molecule was called inactive in experiment [1], in experiment [2], in [3], in experiment [4], in [13] and in [7]. Besides, the molecule was called inactive in [10] and in [6].
On to `OCc1cccc(Oc2ccccc2)c1`, for which the molecule was classed as inactive in experiment [1], in [2], in experiment [3], in [4], in experiment [13] and in experiment [10]. Also, the half-maximal activity concentration (AC50) in experiment [9] was 74.7 µM (active).
`CCOC(=O)CC(C)O` (centres undefined): the molecule was called inactive in experiment [1], in experiment [2], in [3], in experiment [4], in [9] and in [10]. Besides, the call in experiment [12] and in experiment [6] was inactive.
For `CN(C)c1ccncc1`, the molecule was classed as inactive in [1], in experiment [2], in [3], in experiment [4], in [13] and in [7]. Also, the molecule was called inactive in experiment [11] and in experiment [10].
In the case of `Oc1ccc2cc(SSc3ccc4cc(O)ccc4c3)ccc2c1`, the outcome in experiment [1], in [2], in experiment [7] and in experiment [10] was inactive. The half-maximal activity concentration (AC50) in experiment [3] is 8.28 µM (active); in experiment [4], 39.9 µM (active); in experiment [9] it was 5.56 µM (active).
As for `CCCCCCCCSCCO`, the outcome in [1], in [2], in [4], in [13] and in experiment [7] was inactive. Also, the results for the AC50 in [3] and in experiment [9] were 186 µM (active) and 33.8 µM (active), respectively.
For `COc1ccc(CCO)cc1`, the result in [1], in experiment [2], in experiment [3], in [4], in [13] and in experiment [8] was inactive. Also, the call in experiment [9] and in experiment [12] was inactive.
On to `CCNCCO`, for which the molecule was called inactive in [1], in [2], in experiment [3], in [4] and in [8].
With `CCCCCCCCCCCC(=O)OC[C@@H](O)[C@H]1OC[C@H](O)[C@H]1O`, the result in [1], in experiment [2], in experiment [3], in [14], in experiment [13] and in experiment [7] was inactive. Moreover, the outcome in experiment [8], in experiment [11], in experiment [9] and in experiment [12] was inactive.
`CCCCC(CC)COC(C)=O` (centres undefined): the molecule was classed as inactive in [1], in experiment [2], in experiment [3], in experiment [4], in experiment [13] and in [7]. The call in [8], in [11] and in [12] was inactive.
